# Assay results as given in PubChem BioAssay AID1159580 (chemical genetic matrix, 2015).
# Where “and” joins values, the source holds several entries; their conditions need not be identical. Equal entries are not always repeated. The whole screen tested about 5,500 compounds, of which about 2,000 (36%) were called active. Not shown: some 18% with an inconclusive outcome. Some of the results follow. Values without a mark were called inactive. No stated cut-off is given here; in the data, active means normalized growth mostly below about 0.91 (no sharp cut-off); inconclusive means no clear call, values can overlap the other calls; inactive means mostly above about 0.92.
# Test: chemical genetic growth profiling, strain panel (AID 1159580);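 further: tested at 20 µM; growth read once vehicle control cultures reached saturation at 30 °C; 1 = growth at the plate median or of vehicle wells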
# Conditions: growth OD
smiles,measurement,setting,value
O=C1c2ccccc2C(=O)C1c1ccccc1,normalized growth,"S. cerevisiae deletion strains, locus YKL085W, strain MDH1 (second series), stronger effect = lower value",0.994
same,normalized growth,"S. cerevisiae deletion strains, locus YKL085W, strain MDH1, stronger effect = lower value",0.994
same,normalized growth,"S. cerevisiae deletion strains, locus YKL160W, strain elf1, stronger effect = lower value",1
same,normalized growth,"S. cerevisiae deletion strains, locus YKL190W, strain CNB1, stronger effect = lower value",1
same,normalized growth,"S. cerevisiae deletion strains, locus YKR001C, strain vps1, stronger effect = lower value",1.01
same,normalized growth,"S. cerevisiae deletion strains, locus YKR026C, strain gcn3, stronger effect = lower value",0.976
same,normalized growth,"S. cerevisiae deletion strains, locus YKR091W, strain srl3, stronger effect = lower value",0.997
same,normalized growth,"S. cerevisiae deletion strains, locus YLL001W, strain dnm1, stronger effect = lower value",1
same,normalized growth,"S. cerevisiae deletion strains, locus YLL026W, stronger effect = lower value",0.993
same,normalized growth,"S. cerevisiae deletion strains, locus YLL041C, strain sdh2, stronger effect = lower value",1
same,normalized growth,"S. cerevisiae deletion strains, locus YLR027C, strain aat2, stronger effect = lower value",0.998
same,normalized growth,"S. cerevisiae deletion strains, locus YLR039C, strain RIC1, stronger effect = lower value",0.983 and 0.913
same,normalized growth,"S. cerevisiae deletion strains, locus YLR058C, strain SHM2 (second series), stronger effect = lower value",0.932 (active)
same,normalized growth,"S. cerevisiae deletion strains, locus YLR058C, strain SHM2, stronger effect = lower value",1.01
same,normalized growth,"S. cerevisiae deletion strains, locus YLR085C, strain ARP6, stronger effect = lower value",0.972
same,normalized growth,"S. cerevisiae deletion strains, locus YLR102C, strain apc9, stronger effect = lower value",1.01
same,normalized growth,"S. cerevisiae deletion strains, locus YLR113W, strain HOG1, stronger effect = lower value",0.934
same,normalized growth,"S. cerevisiae deletion strains, locus YLR221C, strain rsa3, stronger effect = lower value",1
same,normalized growth,"S. cerevisiae deletion strains, locus YLR258W, strain gsy2, stronger effect = lower value",1.02
same,normalized growth,"S. cerevisiae deletion strains, locus YLR262C, strain YPT6 (second series), stronger effect = lower value",1
same,normalized growth,"S. cerevisiae deletion strains, locus YLR262C, strain YPT6, stronger effect = lower value",0.967 and 0.909
same,normalized growth,"S. cerevisiae deletion strains, locus YLR268W, strain sec22, stronger effect = lower value",1.03
same,normalized growth,"S. cerevisiae deletion strains, locus YLR320W, strain mms22, stronger effect = lower value",1.01
same,normalized growth,"S. cerevisiae deletion strains, locus YLR330W, strain CHS5, stronger effect = lower value",0.999
same,normalized growth,"S. cerevisiae deletion strains, locus YLR342W, strain FKS1 (second series), stronger effect = lower value",1.01
same,normalized growth,"S. cerevisiae deletion strains, locus YLR342W, strain FKS1, stronger effect = lower value",0.998
same,normalized growth,"S. cerevisiae deletion strains, locus YLR357W, strain rsc2, stronger effect = lower value",1.03
same,normalized growth,"S. cerevisiae deletion strains, locus YLR370C, strain arc18, stronger effect = lower value",1
same,normalized growth,"S. cerevisiae deletion strains, locus YLR371W, strain rom2, stronger effect = lower value",1.01
same,normalized growth,"S. cerevisiae deletion strains, locus YLR384C, strain iki3, stronger effect = lower value",1
same,normalized growth,"S. cerevisiae deletion strains, locus YLR418C, strain cdc73, stronger effect = lower value",0.98
same,normalized growth,"S. cerevisiae deletion strains, locus YML016C, strain PPZ1, stronger effect = lower value",1
same,normalized growth,"S. cerevisiae deletion strains, locus YML032C, strain rad52, stronger effect = lower value",1.01
same,normalized growth,"S. cerevisiae deletion strains, locus YML094W, strain GIM5, stronger effect = lower value",0.945
same,normalized growth,"S. cerevisiae deletion strains, locus YML120C, strain ndi1, stronger effect = lower value",1.01
same,normalized growth,"S. cerevisiae deletion strains, locus YML124C, strain tub3, stronger effect = lower value",1.01
same,normalized growth,"S. cerevisiae deletion strains, locus YMR058W, strain fet3, stronger effect = lower value",0.999
same,normalized growth,"S. cerevisiae deletion strains, locus YMR078C, strain ctf18, stronger effect = lower value",1.01
same,normalized growth,"S. cerevisiae deletion strains, locus YMR125W, strain sto1, stronger effect = lower value",0.995
same,normalized growth,"S. cerevisiae deletion strains, locus YMR129W, stronger effect = lower value",0.992
same,normalized growth,"S. cerevisiae deletion strains, locus YMR205C, strain PFK2, stronger effect = lower value",1.01
same,normalized growth,"S. cerevisiae deletion strains, locus YMR219W, strain ESC1, stronger effect = lower value",0.954
same,normalized growth,"S. cerevisiae deletion strains, locus YMR223W, strain ubp8, stronger effect = lower value",1
same,normalized growth,"S. cerevisiae deletion strains, locus YMR231W, strain pep5, stronger effect = lower value",1
same,normalized growth,"S. cerevisiae deletion strains, locus YMR263W, strain SAP30, stronger effect = lower value",1.01
same,normalized growth,"S. cerevisiae deletion strains, locus YMR307W, strain GAS1, stronger effect = lower value",1.01
same,normalized growth,"S. cerevisiae deletion strains, locus YNL067W, strain RPL9B, stronger effect = lower value",0.999
same,normalized growth,"S. cerevisiae deletion strains, locus YNL071W, strain lat1, stronger effect = lower value",1
same,normalized growth,"S. cerevisiae deletion strains, locus YNL128W, strain TEP1, stronger effect = lower value",1.02
same,normalized growth,"S. cerevisiae deletion strains, locus YNL153C, strain GIM3, stronger effect = lower value",0.996 and 0.979
same,normalized growth,"S. cerevisiae deletion strains, locus YNL183C, strain NPR1, stronger effect = lower value",0.939
same,normalized growth,"S. cerevisiae deletion strains, locus YNL209W, strain ssb2, stronger effect = lower value",1.01
same,normalized growth,"S. cerevisiae deletion strains, locus YNL233W, strain BNI4, stronger effect = lower value",1
same,normalized growth,"S. cerevisiae deletion strains, locus YNL248C, strain rpa49, stronger effect = lower value",1
same,normalized growth,"S. cerevisiae deletion strains, locus YNL250W, strain rad50, stronger effect = lower value",0.989
same,normalized growth,"S. cerevisiae deletion strains, locus YNL271C, strain bni1, stronger effect = lower value",1
same,normalized growth,"S. cerevisiae deletion strains, locus YNL298W, strain CLA4 (second series), stronger effect = lower value",0.968
same,normalized growth,"S. cerevisiae deletion strains, locus YNL298W, strain CLA4, stronger effect = lower value",0.994
same,normalized growth,"S. cerevisiae deletion strains, locus YNL307C, strain MCK1, stronger effect = lower value",1
same,normalized growth,"S. cerevisiae deletion strains, locus YNL322C, strain KRE1 (second series), stronger effect = lower value",1
same,normalized growth,"S. cerevisiae deletion strains, locus YNL322C, strain KRE1, stronger effect = lower value",1 and 0.969
same,normalized growth,"S. cerevisiae deletion strains, locus YNR030W, strain Alg12, stronger effect = lower value",0.969
same,normalized growth,"S. cerevisiae deletion strains, locus YNR049C, strain mso1, stronger effect = lower value",0.998
same,normalized growth,"S. cerevisiae deletion strains, locus YNR052C, strain pop2, stronger effect = lower value",1.01
same,normalized growth,"S. cerevisiae deletion strains, locus YOL006C, strain TOP1, stronger effect = lower value",0.964
same,normalized growth,"S. cerevisiae deletion strains, locus YOL012C, strain htz1",0.826
same,normalized growth,"S. cerevisiae deletion strains, locus YOL147C, strain pex11, stronger effect = lower value",1.01
same,normalized growth,"S. cerevisiae deletion strains, locus YOR001W, strain rrp6, stronger effect = lower value",1.01
same,normalized growth,"S. cerevisiae deletion strains, locus YOR061W, strain CKA2, stronger effect = lower value",1
same,normalized growth,"S. cerevisiae deletion strains, locus YOR069W, strain VPS5, stronger effect = lower value",1
same,normalized growth,"S. cerevisiae deletion strains, locus YOR070C, strain gyp1, stronger effect = lower value",0.996
same,normalized growth,"S. cerevisiae deletion strains, locus YOR080W, strain dia2, stronger effect = lower value",1
same,normalized growth,"S. cerevisiae deletion strains, locus YOR083W, strain WHI5, stronger effect = lower value",0.999
same,normalized growth,"S. cerevisiae deletion strains, locus YOR106W, strain vam3, stronger effect = lower value",1.01
same,normalized growth,"S. cerevisiae deletion strains, locus YOR136W, strain idh2, stronger effect = lower value",1.01
same,normalized growth,"S. cerevisiae deletion strains, locus YOR144C, strain elg1, stronger effect = lower value",1
same,normalized growth,"S. cerevisiae deletion strains, locus YOR184W, strain ser1, stronger effect = lower value",1.02
same,normalized growth,"S. cerevisiae deletion strains, locus YOR231W, strain MKK1, stronger effect = lower value",0.992
same,normalized growth,"S. cerevisiae deletion strains, locus YOR265W, strain rbl2, stronger effect = lower value",0.995
same,normalized growth,"S. cerevisiae deletion strains, locus YOR270C, strain vph1, stronger effect = lower value",1.01
same,normalized growth,"S. cerevisiae deletion strains, locus YOR290C, strain snf2, stronger effect = lower value",0.997
same,normalized growth,"S. cerevisiae deletion strains, locus YOR316C, strain cot1, stronger effect = lower value",1.01
same,normalized growth,"S. cerevisiae deletion strains, locus YPL051W, strain arl3, stronger effect = lower value",1
same,normalized growth,"S. cerevisiae deletion strains, locus YPL055C, strain LGE1, stronger effect = lower value",1 and 0.972
same,normalized growth,"S. cerevisiae deletion strains, locus YPL078C, strain atp4, stronger effect = lower value",1
same,normalized growth,"S. cerevisiae deletion strains, locus YPL106C, strain sse1, stronger effect = lower value",1.01
same,normalized growth,"S. cerevisiae deletion strains, locus YPL240C, strain hsp82, stronger effect = lower value",1
same,normalized growth,"S. cerevisiae deletion strains, locus YPL241C, strain CIN2, stronger effect = lower value",1.21 [resistant] (active)
same,normalized growth,"S. cerevisiae deletion strains, locus YPL256C, strain CLN2, stronger effect = lower value",0.917
same,normalized growth,"S. cerevisiae deletion strains, locus YPR119W, strain clb2, stronger effect = lower value",1.01
same,normalized growth,"S. cerevisiae deletion strains, locus YPR135W, strain CTF4, stronger effect = lower value",0.934
same,normalized growth,"S. cerevisiae deletion strains, locus YPR141C, strain kar3, stronger effect = lower value",0.987
same,normalized growth,"S. cerevisiae deletion strains, locus YPR163C, strain tif3, stronger effect = lower value",1.01
same,normalized growth,"S. cerevisiae deletion strains, locus YPR167C, strain met16, stronger effect = lower value",1.01
same,normalized growth,"S. cerevisiae deletion strains, strain wtn01, stronger effect = lower value",1.01
same,normalized growth,"S. cerevisiae strains, strain wild type, stronger effect = lower value",0.999 and 0.961
